Assay results from PubChem BioAssay AID1053127 (Broad Institute, 2014).
Potency and affinity values are given separately. Active and inactive are the calls of the source.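 How the source made its calls: active means compounds whose fitted curve of lowered CTGF expression reaches half effect within a set concentration limit; inconclusive means flat moderate drop in CTGF, or unreliable curve fit; inactive means the rest.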

assay: CTGF mRNA reduction under YAP1 overexpression, dose response, mechanism study for YAP1 pathway inhibitor project, DLD1 cells, RT-qPCR, cherry-pick (AID 1053127); conditions: DLD1 YAP1-overexpressing, 24 h; series mostly up to 26 µM

outcome, inactive:
C[C@H](CO)N1C[C@H](C)[C@@H](CN(C)S(=O)(=O)c2ccc([N+](=O)[O-])cc2)OCc2ccccc2-c2c(n(C)c3ccccc23)C1=O
CCC(=O)N1Cc2cc(C(=O)NCc3cccc(F)c3)nc(-c3cccc(C4=CCCC4)c3)c2[C@H]1CCO
C[C@@H]1CN([C@H](C)CO)C(=O)CCCn2nncc2CO[C@@H]1CN(C)Cc1cccc(C(F)(F)F)c1
Cc1ccc(S(=O)(=O)Nc2ccc3c(c2)C(=O)N([C@H](C)CO)C[C@@H](C)[C@H](CN(C)S(=O)(=O)c2cccs2)OCCCC[C@@H](C)O3)cc1
N#Cc1cccc(-c2ccc3c(c2)[C@@H]2[C@@H](CCN2S(=O)(=O)c2ccc(F)cc2)[C@H](CO)N3)c1
Cc1ccc(S(=O)(=O)N[C@H]2C=C[C@H](CC(=O)NCc3ccc(Cl)c(Cl)c3)O[C@H]2CO)cc1
C/C=C/c1cccc(-c2nc(C(=O)Nc3nccs3)cc3c2[C@@H](CCO)N(C(=O)NC(C)C)C3)c1
C[C@@H]1CN([C@@H](C)CO)C(=O)c2ccccc2-c2ccccc2CO[C@@H]1CN(C)S(=O)(=O)c1cn(C)cn1
C[C@@H]1CN([C@H](C)CO)C(=O)c2cccc(NC(=O)c3nc4ccccc4s3)c2O[C@H]1CN(C)C(=O)Nc1ccc2c(c1)OCO2
C[C@H]1CN([C@@H](C)CO)C(=O)c2cccc(NC(=O)c3nc4ccccc4s3)c2O[C@@H]1CN(C)C(=O)Nc1ccc2c(c1)OCO2
CC(C)(C)S(=O)N1Cc2cc(C(=O)NCc3ccc4c(c3)OCO4)nc(-c3cccc(-c4cccc(F)c4)c3)c2[C@@H]1CCO (stereo partly specified)
